From PubChem
Lassa entry inh = inhibitors of Lassa virus binding or cell entry. Lassa virus pseudotype entry inhibition, cell reporter. Potency, µM (top dose mostly 37.9 µM), for inactives: at the top dose activity change, negative = inhibition, usual class: inhibitors. actives 1.2% (n = 300,000). AID 540256; calls by dose curve; tested in HEK293 cells; further: potency means the concentration at half of the fitted maximal effect; nearly all actives have a fitted effect of over 50% in size
FMDV inh = antivirals against foot and mouth disease virus; Potency, µM (top dose mostly 57.9 µM), without a hit: top-dose activity change, negative = inhibition, most hits filed as inhibitors; actives 1.2% (n = 410,000); FMDV antiviral cell-based qHTS; calls by dose curve; tested in HEK293T cells; further: read-out not given here; potency means the concentration at half of the fitted maximal effect; nearly all actives have a fitted effect of over 45% in size
HCMV inh = blocks human cytomegalovirus replication | HFF cells, HCMV-luciferase reporter, 72 h; active compounds read low | activity change, negative = inhibition, % at 57.5 µM | actives 4.5% (n = 410,000) | AID 1259415; in the data active means activity change below about -60%; inconclusive means no clear call, values can overlap the other calls; inactive means above about -39%
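Compounds were evaluated in HFFs infected with an HCMV luciferase reporter virus (MOI 1 PFU/cell). Luciferase in lysates collected 72 h post infection served as the replication measure.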
MARV entry inh = Marburg virus entry inhibition; actives 1.8% (n = 300,000); Marburg virus pseudotyped entry inhibition, cell reporter; AID 540276; Potency, µM (titrated, usually from 37.8 µM), inactives show at the top dose activity change, negative = inhibition, actives largely listed as inhibitors; calls by dose curve; tested in HEK293 cells; further: potency means the concentration at half of the fitted maximal effect
HCV inh = inhibitors of hepatitis C virus infection. Potency, µM (highest dose often 41.8 µM), inactives show at the top dose activity change, negative = inhibition, actives largely listed as inhibitors. AID 651820. Huh7.5.1 HCVcc-Cre infection, luciferase reporter, 44 h. actives 3.4% (n = 340,000); active means well fitted inhibition curve with a large enough effect; inconclusive means small, poorly fitted or top-dose-only effect, or another doubt; inactive means no such curve, though single readings can be large or run the other way; further: potency means the concentration at half of the fitted maximal effect
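Whole-lifecycle infectious HCVcc-Cre system; cells 1,000/well, compound then virus (~0.5 moi) added 4 h after plating, 44 h culture. Luciferase read 15 sec following 15 min substrate incubation, room temp.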
An asterisk follows results filed as active; ? = inconclusive; nt = not tested or not shown; ! = a repeat was not active; [ ] = another dose, or the depositor's remark. Only some compounds are listed: those with a hit (about 7.9% of all), similar ones and a draw of the others. On the % scale 0 is the no-effect control and ±100 the full control effect.

SMILES	Lassa entry inh	FMDV inh	HCMV inh	MARV entry inh	HCV inh
Cc1ccc(CNc2nc(CN3CCNC(=O)C3)nc3ccccc23)o1	nt	21%	nt	nt	nt
CC(=O)SC(C[N+](=O)[O-])c1cn(C(C)=O)c2ccccc12 (stereo not given)	-24%	28µM*	-106*	-15%	11µM*
CCNC(=S)N/N=C/c1ccco1	18%	8%	0	16%	0%
C=CCN(c1ccccc1)S(=O)(=O)c1cccc(C(=O)NCC(c2cccs2)N2CCOCC2)c1 (stereo not given)	?	-26%	?	?	?
CNC(=S)NNc1nc(-c2ccccc2)c2cc(Cl)ccc2n1	-26%[46.1 µM]	-10%	-72*	?	-7%
Clc1cccc(Cl)c1CON/C=N/c1ncnc2sccc12	?	?	?	?	11µM*
Cc1cccc2cc(CN(C(=O)c3ccc(C(F)(F)F)cc3)C3CC3)c(N3CCC(O)CC3)nc12	nt	-11%	nt	nt	nt
C=C(C(=O)c1ccccc1)C(NC(C)(C)C)c1ccccc1 (stereo not given)	?	10µM*	-98*	?	3.5µM*
Cc1ccc(-c2csc3ncnc(OCC(=O)NC(=O)NCc4ccco4)c23)cc1	?	?	-20	21µM*	-23%
CC1CCCCN1Cc1c(O)ccc2c(=O)c(-c3nc4ccccc4s3)c(N)oc12 (stereo not given)	?	?	-16	2.5µM*	10µM*
Cc1ccccc1C(=O)Nc1cccc(-c2ccc3nncn3n2)c1	?	-10%	16	?	-9%
Cc1ccc(C)c(NC(=O)Cn2c(=O)n(Cc3ccco3)c(=O)c3ccc(C(=O)NC4CCCC4)cc32)c1	25%[46.1 µM]	-14%	-4	2%[46.1 µM]	nt
C=C(C)CSc1cc(C)nc2c(-c3ccccc3)c(C)nn12	nt	-1%	-85*	nt	?
O=C(Cn1c(-c2ccccc2)c[n+]2ccsc12)c1ccc(Br)cc1	-1%	-12%	-74*	-26%[46.1 µM]	-5%
Cc1ccc(S(=O)(=O)Nc2ccc(O)c3ncccc23)cc1	nt	-11%	19	nt	?
O=C(Cc1cccs1)N[C@H]1CC[C@@]23CCCN2C(=O)CCC[C@H]3[C@H]1Cc1ccccc1	nt	nt	-4	nt	nt
COc1ccccc1C(=O)NC(=S)Nc1ccc(Cc2ccncc2)cc1	nt	-16%	-76*	nt	?
CCn1c(C)cc(C=C2C(=O)c3ccccc3C2=O)c1C	?	-76%	32	13µM*	?
CCC1COCCS(=O)(=O)N1Cc1ccccc1 (stereo not given)	nt	-13%	-21	nt	0%
CN(C)N=Nc1nc2c([nH]1)c(=O)n(C)c(=O)n2C	2%	1%	7	12%[46.1 µM]	-7%
Nc1nc(Nc2ccccc2)nc(N2CCOCC2)c1[N+](=O)[O-]	?	-9%	-5	-46%	0%
CCn1c(-c2ccccc2F)nc2cc(NC(C)=O)cc(C(=O)N3CCCC3c3nccs3)c21 (stereo not given)	nt	-13%	nt	nt	nt
Cc1c(C(=O)NCc2ccc3c(c2)OCCO3)sc(=O)n1Cc1ccccc1C(F)(F)F	nt	-12%	-29	nt	nt
O=C1/C(=C/c2ccc3c(c2)OCO3)SC(=S)N1CCC(=O)N(CCO)c1ccccc1	nt	-23%	-68*	nt	nt
COc1ccc(CCNC(=O)c2cc(-c3ccccc3)nc3ccccc23)cc1OC	?	-22%	-15	?	nt
SMILES	Lassa entry inh	FMDV inh	HCMV inh	MARV entry inh	HCV inh
CCOc1ccc(CNC(=O)Cn2c(=O)c3cccn3c3cccnc32)cc1	19%[46.1 µM]	-2%	-24	nt	nt
Cc1cccc(C(=O)NCc2nc(-c3ccccc3NC(=O)C3CCCO3)oc2C)c1 (stereo not given)	nt	5%	nt	nt	nt
CCCC(=O)Nc1ccc2c(c1)nc(CCN1CCN(c3ccccn3)CC1)n2C	23%[46.1 µM]	-15%	-38	13%[46.1 µM]	16%
Cc1ccc(NC(=O)COc2ccc(CCO)cc2-n2nc3ccccc3n2)cc1C	?	-18%	?	?	13µM*
Cc1cc(Cl)c(S(=O)(=O)N2CCN(c3ccc(F)cc3)CC2)cc1OCC(=O)NC1CCCCC1	?	?	-98*	10µM*	0.79µM*
O=C(CNC(=O)c1ccccc1)N/N=C/c1cccs1	-4%[46.1 µM]	6%	?	2%[46.1 µM]	14%
C=C(C)COc1ccc(-c2[nH]ncc2-c2ccccc2OC)c(O)c1	?	-30%	-21	7.9µM*	?
CCC(CC)NC(=O)c1cccc(Oc2ccccc2)c1	-1%	10%	-1	-20%[46.1 µM]	?
CCOc1ccccc1NC(=O)CN1CCCCCC1	6%	-9%	11	3%	-6%
COc1cccc(-c2sc3ccc(OC)cc3c2-c2ccc(C(N)=O)cc2)c1	nt	-25%	7	nt	2.5µM*
CS(=O)(=O)CCNCc1ccc(-c2ccc3ncnc(Nc4ccc(OCc5ccccc5)cc4)c3c2)o1	16µM*	nt	nt	nt	nt
CCOc1ccccc1N(CC)C(=O)c1cc2c(=O)n(CC)c3ccccc3c2s1	-29%[46.1 µM]	?	-70*	?	nt
Cc1ncsc1CCOC(=O)c1ccc([N+](=O)[O-])cc1	14%	-8%	-5	-3%	-8%
CCOc1ccc(C(=O)NCC(=O)NCCCSc2ccccc2)cc1OCC	-1%	-23%	?	-6%	?
Cc1nn(-c2ccccc2)nc1C(=O)OCC(=O)N1CCC(C)CC1	nt	-14%	5	nt	-16%
CCOc1ccc(S(=O)(=O)Nc2ccc3oc(C)c(C(=O)OC(C)C)c3c2)cc1	-21%[46.1 µM]	64%	30	nt	nt
CC1(c2nnc(-c3ccncc3)o2)CC(c2ccc(Cl)cc2)=NO1 (stereo not given)	nt	?	-27	nt	11µM*
Cc1ccc2c(c1)nnn2C1CCN(CC(=O)N2c3ccccc3CC2C)CC1 (stereo not given)	-2%	?	-76*	1%	-22%
Nc1c(N(CCC2=CCCCC2)C(=O)COc2ccc(F)cc2)c(=O)[nH]c(=O)n1Cc1ccccc1	nt	-22%	nt	nt	13µM*
CCOC(=O)c1[nH]c(C(=O)O)c(OC(=O)CC)c1C	14%[46.1 µM]	-5%	12	6%[46.1 µM]	2%
CN(C)N=Nc1nc2c(c(=O)n(C)c(=O)n2C)n1CC1CO1 (stereo not given)	?	-23%	-77*	?	4µM*
CCOC(=O)/C=C1/N(C)c2ccccc2C1(C)C	13%[46.1 µM]	-9%	-30	6%[46.1 µM]	10%
COc1ccc(NC(=O)c2cc(OC)c(OC)c(OC)c2)cc1S(=O)(=O)N1CCCCC1	?	?	122	-17%[46.1 µM]	?
COC(=O)Cc1ccc(NC(=S)N2CCN(c3cccc(O)c3)CC2)cc1	-12%	?	-64*	-27%	?
COC(=O)c1ccc(CN2CCC3(CCC(CNC(=O)c4ccco4)O3)CC2)cc1 (stereo not given)	nt	3%	nt	nt	nt
COc1cccc(-c2sc3ccccc3c2-c2ccc(OCCN(C)C)cc2)c1	nt	?	-40	nt	11µM*
Nc1ccc(S(=O)(=O)O)cn1	?	-24%	-69*!	?	?
CC(=O)Nc1ccc(S(=O)(=O)NCc2ccc3c(c2)CCN3C(C)=O)cc1	2%[46.1 µM]	-13%	?	nt	nt
